# Laboratory results reported in article PMC5540273 (PLoS ONE, 2017).
# Test system: EPHB2
# Conditions: concentration: 1 μM, replicates: in singlicate; n = 1
# 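Further: KINOMEscan kinase panel screen.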
row,SMILES,%Inh [%]
1,CN1C(=O)C(Nc2cc(Cl)c(O)c(Cl)c2)=C(c2ccc(Cl)cc2)C1=O [SB-404321],15
2,CCC(=O)c1c(-c2ccccc2)c2cc(Cl)ccc2c(=O)n1Cc1cc(C(=O)NC2CC2)n(C)n1,4
3,COc1cccc(C2=C(Nc3cccc(C(=O)O)c3)C(=O)NC2=O)c1 [SB-390770],9
4,O=C(Nc1ccc2c(c1)OCO2)NC1CCN(c2ccnc(NCc3ccc(F)cc3)n2)CC1 [GSK1379859],37
5,COc1cc2nccc(Nc3cccc(Oc4ccccc4)c3)c2cc1OC.Cl [GW284543],0
6,COc1cc(Nc2nccc(N3CCC(NC(=O)C(C)c4ccc(Cl)cc4)C3)n2)cc(OC)c1OC (stereo not shown) [GSK1379757],0
7,Cc1ccccc1COc1cc(-n2cnc3cc(Cl)ccc32)sc1C(N)=O [GW813349],19
8,CCC(=O)c1c(-c2ccccc2)c2cc(Cl)ccc2c(=O)n1Cc1cc(S(C)(=O)=O)n(CCC(C)(C)O)n1,18
9,Cc1nn2c(=O)cc(N3CCOCC3)nc2n1Cc1cccc(Cl)c1Cl [GSK2342769],0
10,COc1ccc(Nc2nccc(N3CCC(NS(=O)(=O)c4ccc(NC(C)=O)cc4)C3)n2)cc1 (stereo not shown) [GSK1379729],1
11,Cc1cccc(-c2nc(Nc3ccc4c(cnn4C)c3)c3ccccc3n2)n1 [GW876731],6
12,C[C@@H]1CC[C@H](C(=O)NC2CCCCC2)CN1c1cc(-c2ccc3c(N)n[nH]c3c2)nc(N)n1 [GSK2291363],8
13,COc1cc2ncn(-c3cc(OCc4ccncc4Br)c(C(N)=O)s3)c2cc1OC [GW854278],9
14,Cc1ccc(-c2ccc3c(ccc4sc5c(c43)NC[C@@H](C)N=C5N(C)C)n2)cn1,0
15,COc1ccc(-c2coc3ccc(-c4nnc(SCc5cccc(C#N)c5)o4)cc23)cc1,5
16,Cc1cc(Nc2nc(-c3cccc(C)n3)nc3ccccc23)ccn1 [GW872411],0
17,Cl.NS(=O)(=O)c1cccc(Nc2cc(-c3ccc(F)cc3)n[nH]2)c1 [GW824645],0
18,CC(C)(C)c1ccc(C(=O)Nc2cn3cc(-c4ccccc4)ccc3n2)cc1,0
19,CCn1c(-c2ccoc2)nc2cnccc21 [SB-733887],0

row,SMILES,%Inh [%]
1,Nc1n[nH]c2nnc(-c3ccccc3)c(-c3ccccc3)c12 [GW554060],0
2,CN(C)c1cc(-c2ccc3c(N)n[nH]c3c2)nc(N)n1 [GSK2219329],0
3,Nc1ncnc2c1ncn2-c1cccc(F)c1 [SKF-97560],4
4,Nc1nc(-c2ccccc2F)c(-c2ccnc3ccccc23)s1 [GW560459],0
5,CCn1c(-c2nonc2N)nc2ccccc21 [SB-693162/GW549034],0
6,Cc1ccc(Oc2ccc(Nc3ncnc4cc[nH]c34)cc2C)cn1,7
7,Cc1nnc(-c2ccc(C)c(-c3ccc(C(=O)O)cc3)c2)o1 [GW608005],0
8,CCS(=O)c1ccc(-c2coc3ccc(-c4nnc(C)o4)cc23)cc1 (stereo not shown),0
9,COC(=O)c1c(-c2ccccc2)c2cc(C)ccc2c(=O)n1Cc1ccccc1,2
10,Nc1nccc2scc(-c3ccc4c(c3)CCN4C(=O)Cc3ccccc3)c12 [GSK2576924],14
11,OCCCNc1nccc(-c2c(-c3cccc(C(F)(F)F)c3)nn3cc(C(F)(F)F)ccc23)n1 [GW630813],0
12,O=c1cc(N2CCOCC2)nc2n(Cc3ccc(F)c(Cl)c3)ccn12 [GSK2297099],0
13,Cc1nnc(-c2ccc3ncn(-c4ccc(S(C)=O)cc4)c3c2)o1 (stereo not shown),15
14,COC(=O)c1c(-c2ccccc2)c2cc(Br)ccc2c(=O)n1Cc1ccc(NC(=O)CCC(=O)O)cc1,7
15,COc1cc(OC)cc(-c2cc3cnc(N)nc3nc2NC(=O)NC(C)(C)C)c1,0
16,Nc1ncnc2c1ncn2-c1ccc(Cl)cc1 [AH2635],0
17,Cl.c1ccc(Cn2cnc3cc(Nc4ncnc5ccccc45)ccc32)cc1 [GW272142],0
18,CCC(=O)c1c(-c2ccccc2)c2cc(Cl)ccc2c(=O)n1Cc1ccc(C(=O)O)cc1,0
